The list is not random: actives were taken first. Their share in the collection is about 1.7%.
RGS4 inhibitor – inhibitors of human regulator of G protein signaling 4; P49798; Transcreener GDP fluorescence polarization, RGS4-accelerated GTP hydrolysis; Potency, µM (titrated, usually from 114 µM), usual class: inhibitors; 390,000 compounds, 0.039% hits; note: nearly all actives have a fitted effect of over 75% in size
Target sequence (P49798 whole entry, looked up): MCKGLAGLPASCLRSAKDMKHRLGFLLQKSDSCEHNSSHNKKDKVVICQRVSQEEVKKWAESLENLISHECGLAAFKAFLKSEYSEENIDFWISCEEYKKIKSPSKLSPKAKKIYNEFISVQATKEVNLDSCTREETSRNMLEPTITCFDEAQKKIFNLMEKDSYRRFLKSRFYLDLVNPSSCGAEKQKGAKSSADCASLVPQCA
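MLSMR compounds (23 nl, pin-transferred) preincubated 10 min at room temperature with a 500nM (2x) first reagent, then RGS4 at 900nM (2x) plus Transcreener GDP mix added; fluorescence polarization (620/688 nm) read before and after 90 min at 30 °C.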
GLP1R cytotox – cytotoxic in the GLP-1 receptor inverse agonist counter-screen; HEK293 cAMP-luciferase reporter cells, luminescence, 24 h; 410,000 compounds, 0.13% hits; Potency, µM (titrated, usually from 38.3 µM), usual class: inhibitors;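 note: loss of luciferase light is scored as toxicity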
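Here, cytotoxicity is scored as loss of luminescence. The MLSMR collection was tested on cells seeded in medium containing 10% Nu serum, with a 24 hr compound exposure preceded by 12 hours of culture.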
PTHR1 ag – PTHR1 (human) receptor agonism; HEK293 GP2 PTHR1 cells, GloSensor cAMP luminescence, 1 h; Potency, µM (doses to about 115 µM), hits mostly activators; 410,000 compounds, 0.075% hits; note: nearly all actives have a fitted effect of over 55% in size
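HEK-293-derived GP2 cells expressing PTHR1 and a GloSensor cAMP reporter, 3,000/well, plated overnight, given luciferin plus IBMX (each 0.5 mM as added) for 1 h at 37 °C, then compound for 1 h at 37 °C. Luminescence was read after 15 min at room temperature.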
GLP-1R inv ag – GLP-1 receptor (human) inverse agonism; Potency, µM (titrated, usually from 38.3 µM), most hits filed as inhibitors; 410,000 compounds, 1.6% hits; HEK293 GLP-1R CRE-luciferase, luminescence, 24 h; GLP-1R form is constitutively active; P43220; note: nearly all actives have a fitted effect of over 55% in size
Target sequence (P43220 whole entry, looked up): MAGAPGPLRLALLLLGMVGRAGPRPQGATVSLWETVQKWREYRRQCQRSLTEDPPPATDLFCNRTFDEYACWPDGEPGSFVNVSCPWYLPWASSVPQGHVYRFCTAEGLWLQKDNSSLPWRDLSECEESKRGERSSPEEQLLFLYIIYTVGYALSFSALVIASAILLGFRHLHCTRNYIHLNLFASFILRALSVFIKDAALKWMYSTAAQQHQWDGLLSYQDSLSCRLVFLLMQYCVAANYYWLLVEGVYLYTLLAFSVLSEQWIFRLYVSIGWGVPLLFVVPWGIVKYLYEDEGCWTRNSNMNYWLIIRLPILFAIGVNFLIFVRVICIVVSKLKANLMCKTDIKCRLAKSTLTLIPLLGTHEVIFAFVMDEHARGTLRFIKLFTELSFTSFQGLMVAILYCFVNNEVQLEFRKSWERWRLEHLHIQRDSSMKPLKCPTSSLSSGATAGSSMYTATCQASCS
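Using stably transfected HEK293 (constitutively active GLP-1R, cAMP-luciferase reporter), compounds were incubated 24 hr and luciferase measured by luminescence.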
GLP1R ag – GLP-1 receptor (human) agonism | P43220 | HEK293 GLP-1R CRE-luciferase, luminescence, 4-6 h; cells express a hypersensitive GLP-1R form | Potency, µM (series often up to 45.6 µM), hits mostly activators | 380,000 compounds, 0.007% hits | AID 624172
Of the large screens only hits and unclear results are named; the others gave an inactive call. Calls come from the whole dose curve; as a rule, active = well fitted curve in the direction sought with a large enough effect; inconclusive = small, poorly fitted or top-dose-only effect, or another doubt; inactive = no such curve, though single readings can be large; an effect the other way counts as inactive or inconclusive.

NC(=S)N/N=C/c1ccccc1OCCSc1ccc(Cl)cc1	GLP1R cytotox 3.2µM, GLP-1R inv ag 2.8µM
CCCN1CNc2c(c(=O)[nH]c(=S)n2CCc2cccc(OC)c2OC)C1	none (no result: GLP1R cytotox, PTHR1 ag, GLP-1R inv ag, GLP1R ag)
Cc1nc2ccccc2n1CC(O)Cn1c2ccccc2c2ccccc21 (stereo not given)	PTHR1 ag 16µM
NC(=S)N/N=C1\CC(c2ccc3c(c2)OCCO3)Oc2ccc(F)cc21 (stereo not given)	GLP1R cytotox inconclusive, GLP-1R inv ag 3.5µM
CCc1ccc(C(=O)NNc2ccc(Cl)cc2)cc1	GLP1R cytotox inconclusive, GLP-1R inv ag 1µM
COC(=O)c1cc(=O)n(CCc2ccccc2F)c(=Nc2ccc(F)c(Cl)c2)s1	GLP-1R inv ag inconclusive
O=C(C(=O)N1CCC(Cc2ccccc2)CC1)c1ccccc1	GLP-1R inv ag inconclusive (no result: RGS4 inhibitor, GLP1R ag)
OC(COc1ccccc1)CN1CCN(Cc2ccc3c(c2)OCO3)CC1 (stereo not given)	none
COc1cccc(/C=C2\SC(=S)N(CCC(=O)Nc3ccc(O)cc3)C2=O)c1	GLP-1R inv ag inconclusive
O=C(CN1C(=O)c2ccccc2S1(=O)=O)c1ccc(F)cc1	GLP-1R inv ag 2.2µM
Cc1ccc(Cc2nc3ccccc3nc2SCC(=O)N2CCCCC2C)cc1 (stereo not given)	GLP-1R inv ag 10µM
CCn1cc(CN2CCCC(C(=O)c3ccc(-c4ccccc4)cc3)C2)cn1 (stereo not given)	GLP-1R inv ag 8.91µM
Cc1ccc(Cn2c(C(=O)O)c(CNCc3ccc(OC(C)C)cc3)c3ccc(C)cc32)cc1	GLP1R cytotox inconclusive, GLP-1R inv ag 13µM
CCOc1cc(C(=O)Nc2ccc3nc(Nc4cccc(Cl)c4)cc(C)c3c2)cc(OCC)c1OCC	GLP-1R inv ag 5.6µM
Cc1cc(C(c2ccc(C)o2)c2ccc(C)o2)c(O)c([N+](=O)[O-])c1	GLP-1R inv ag 10µM
C/C(=N\NC(=O)CN(c1ccccc1)S(C)(=O)=O)c1ccccc1O	GLP-1R inv ag 5µM
Cc1cc(C)cc(C(=O)NCCCc2ccccc2)c1	GLP-1R inv ag 11µM
CC1CCc2[nH]c3ccc(C(=O)N4CCCC(C(F)(F)F)C4)cc3c2C1 (stereo not given)	GLP-1R inv ag 10µM
Cc1cc2nc(-c3ccc[nH]c3=O)[nH]c2cc1C	GLP-1R inv ag 3.55µM
O=C(OCc1ccccc1)N(CCF)c1cn(Cc2ccccc2)c(=O)n(Cc2ccccc2)c1=O	GLP-1R inv ag 10µM
COCC1=C(C(=O)OC(C)OC(=O)OC(C)C)N2C(=O)C(NC(=O)/C(=N\OC)c3csc(N)n3)C2SC1 (stereo not given)	none (no result: RGS4 inhibitor, GLP1R cytotox, PTHR1 ag, GLP-1R inv ag)
Cc1cn([C@H]2C[C@H](O)[C@@H](CNC/C=C/c3ccccc3[N+](=O)[O-])O2)c(=O)[nH]c1=O	none (no result: RGS4 inhibitor)
Cc1cc(N2CCN(C)CC2)nc2ccc(NC(=S)NCCCN3CCc4ccccc4C3)cc12	GLP1R cytotox 4.47µM, GLP-1R inv ag inconclusive
CCCN1CCN(CCCNC(=S)Nc2ccc3nc(N4CCN(CC)CC4)cc(C)c3c2)CC1	GLP1R cytotox inconclusive, PTHR1 ag inconclusive, GLP-1R inv ag inconclusive
COc1ccc(-c2nc3scc(CCNS(=O)(=O)c4ccc5c(c4)OCCO5)n3n2)cc1	none (no result: GLP1R ag)
COc1cccc(CNc2nc3cc(-c4ccc(F)cc4)sc3c(=O)n2C)c1	none (no result: RGS4 inhibitor)
Cn1nc(C(C)(C)C)cc1N1C(=O)CCC1(C)C(=O)Nc1ccc2ccccc2c1 (stereo not given)	none (no result: RGS4 inhibitor)
COc1ccc(CN2CCC(N(CCc3ccccc3)Cc3ccccc3)CC2)c(OC)c1	GLP1R cytotox inconclusive, GLP-1R inv ag 3.2µM
CN(CCC#N)c1ccc(/C=C(\C#N)c2ccccn2)cc1	GLP-1R inv ag inconclusive
COc1ccc(CNC(=O)CN(C)S(=O)(=O)c2ccc3nc(C)sc3c2)cc1	none (no result: GLP1R ag)
Cc1ccc(-c2cc(=O)c3cc(C)ccc3[nH]2)cc1	GLP-1R inv ag 3.2µM
COc1ccc(Cn2c(C3CCCCC3)nc3c(c(=O)c4ccccc4n3C)c2=O)cc1	none
Cc1c(Cl)cccc1NC(=S)N=Nc1c(O)n(CN2CCOCC2)c2ccccc12	GLP1R cytotox 1.4µM, GLP-1R inv ag inconclusive
CCCCNC(=O)C1CCC(Cn2c(=O)c3sccc3n(Cc3ccccc3)c2=O)CC1 (stereo not given)	none (no result: GLP1R ag)
O=C(c1ccccc1Cl)N1CCN(Cc2ccc3c(c2)OCO3)CC1	GLP-1R inv ag inconclusive
Cc1ccc(C)n1-n1cnc2sc3c(c2c1=O)CCCCC3	GLP-1R inv ag inconclusive
CCOc1cc(CNCc2ccncc2)cc(Br)c1OCc1ccc(F)cc1	GLP-1R inv ag 10µM
CCOP(=O)(OCC)C(NC(=O)Nc1cccc(Cl)c1)C(N)=O (stereo not given)	none
Cc1ccc(C(c2ccc(C)o2)c2cccc([N+](=O)[O-])c2O)o1	GLP-1R inv ag inconclusive
COc1ccc(S(=O)(=O)N2CCOCC2)cc1C(=O)Nc1ccc(N2CCCCCC2)cc1	GLP-1R inv ag 10µM
O=c1[nH]c(=S)[nH]c2nc(-c3ccccc3)cnc12	none
Cc1ccc(C)c(N/C(N)=N/c2nc(C)cc(C)n2)c1	GLP1R cytotox inconclusive, GLP-1R inv ag 8.9µM
COc1ccc(OC)c(NC(=O)Cc2c(C)n(C(=O)c3ccc(Cl)cc3)c3ccc(OC)cc23)c1	none (no result: GLP1R ag)
CCCCCCn1c(O)c(/C=C2\C=NN=C2c2ccccc2)sc1=S	RGS4 inhibitor inconclusive, GLP1R cytotox 11µM, GLP-1R inv ag inconclusive
O=c1[nH]n(-c2ccccc2)c(=O)cc1Cl	none
Cc1cc(N2CCCC2)nc2ccc(NC(=S)NCCCN3CCC(C)CC3)cc12	GLP1R cytotox inconclusive, GLP-1R inv ag 5.01µM
O=c1[nH]c(C2CCN(S(=O)(=O)c3cccc(C(F)(F)F)c3)CC2)nc2c1nnn2Cc1cccc(F)c1	GLP1R cytotox inconclusive, GLP-1R inv ag 7.94µM
COC(=O)c1cnc(N)s1	none
COc1ccccc1NS(=O)(=O)c1cccc(NC(=O)Nc2ccccc2)c1	GLP1R cytotox inconclusive, GLP-1R inv ag 5.6µM
CC(=O)Nc1nonc1-c1nnc(SCc2ccccc2)n1C	none (no result: GLP1R ag)
CCOc1cc(/C=C/C(=O)c2ccc3c(c2)OCCO3)ccc1OCC(=O)N(C)C	GLP-1R inv ag 13µM
Cc1cccc(/C=C2\Sc3ccc(C(=O)NCC4CCCO4)cc3N(C)C2=O)c1 (stereo not given)	GLP-1R inv ag 13µM
COc1ccc(C2c3c(ncn(CCCO)c3=N)Oc3ccc4ccccc4c32)cc1 (stereo not given)	GLP1R cytotox inconclusive, GLP-1R inv ag inconclusive
O=C(CSc1ncccn1)N1CCCCCC1	none
O=C(NC1CCCc2c1cnn2-c1ccccc1F)c1ccccc1N1CCOCC1 (stereo not given)	GLP-1R inv ag 7.94µM

Compound activity from PubChem.
